# Results: paper PMC7862700, “An all-to-all approach to the identification of sequence-specific readers for epigenetic DNA modifications on cytosine”
# Tests used:
# Experiment in all cases: DAPPL (digital affinity profiling via proximity ligation, sequencing); 10 mM Tris-HCl pH 7.5, 50 mM NaCl, 1 mM DTT, 4% glycerol, room temperature, 30 min; GST-TFs on glutathione beads, 16-mer random dsDNA library, 0.1% formaldehyde crosslink after washing; high values mean tight binding
# Settings in all cases: protein: recombinant; tags: N-terminal GST; dsDNA, one strand shown
# ELK1 = biological target: T1, ELK1 (Homo sapiens, UniProt P19419 1-428)
# T1 sequence: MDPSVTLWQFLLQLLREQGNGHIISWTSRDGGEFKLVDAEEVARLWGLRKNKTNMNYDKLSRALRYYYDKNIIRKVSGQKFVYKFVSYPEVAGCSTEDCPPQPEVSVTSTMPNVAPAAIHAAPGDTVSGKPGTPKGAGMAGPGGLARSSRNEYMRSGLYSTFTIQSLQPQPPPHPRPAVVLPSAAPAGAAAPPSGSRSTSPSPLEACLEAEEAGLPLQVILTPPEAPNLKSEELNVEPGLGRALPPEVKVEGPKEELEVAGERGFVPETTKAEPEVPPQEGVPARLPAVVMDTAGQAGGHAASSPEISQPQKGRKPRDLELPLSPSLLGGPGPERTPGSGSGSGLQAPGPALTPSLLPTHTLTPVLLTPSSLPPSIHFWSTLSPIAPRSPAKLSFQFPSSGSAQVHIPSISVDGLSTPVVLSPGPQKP
# How it was run: (§1)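 Human transcription factors fused to GST were expressed in yeast, captured on glutathione beads, given DNA barcodes and pooled with a GST-only negative control. Pools were incubated with 200 nmole of a 16-mer random double-stranded DNA library in Tris/NaCl/DTT/glycerol buffer at room temperature for 30 min. They were then washed, crosslinked with 0.1% formaldehyde, proximity-ligated (BsaI/T4 ligase, 1 h, 37 °C), PCR-amplified and sequenced on an Illumina NextSeq500. Binding signal is each 6-mer's read frequency for a factor divided by its frequency for the GST control.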
# ETV7 = biological target: T2, ETV7 (Homo sapiens, UniProt Q9Y603 1-341)
# T2 sequence: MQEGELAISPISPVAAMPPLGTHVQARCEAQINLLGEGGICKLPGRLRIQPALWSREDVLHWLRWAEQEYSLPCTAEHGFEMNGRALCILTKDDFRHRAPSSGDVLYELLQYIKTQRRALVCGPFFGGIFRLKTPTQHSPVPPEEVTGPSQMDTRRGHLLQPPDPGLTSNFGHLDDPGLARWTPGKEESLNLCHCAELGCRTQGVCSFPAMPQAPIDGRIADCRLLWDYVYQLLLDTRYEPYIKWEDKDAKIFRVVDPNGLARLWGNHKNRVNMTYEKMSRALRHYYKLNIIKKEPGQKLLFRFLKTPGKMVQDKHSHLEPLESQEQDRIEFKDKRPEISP
# How it was run: as §1
# ETV3 = biological target: T3, ETV3 (Homo sapiens, UniProt P41162-2 1-143)
# T3 sequence: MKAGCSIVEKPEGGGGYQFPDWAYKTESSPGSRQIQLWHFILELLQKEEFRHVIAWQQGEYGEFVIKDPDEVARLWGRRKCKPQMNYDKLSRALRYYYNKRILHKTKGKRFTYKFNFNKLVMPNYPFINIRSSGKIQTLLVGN
# How it was run: as §1
# ERG = biological target: T4, ERG (Homo sapiens, UniProt P11308 1-479)
# T4 sequence: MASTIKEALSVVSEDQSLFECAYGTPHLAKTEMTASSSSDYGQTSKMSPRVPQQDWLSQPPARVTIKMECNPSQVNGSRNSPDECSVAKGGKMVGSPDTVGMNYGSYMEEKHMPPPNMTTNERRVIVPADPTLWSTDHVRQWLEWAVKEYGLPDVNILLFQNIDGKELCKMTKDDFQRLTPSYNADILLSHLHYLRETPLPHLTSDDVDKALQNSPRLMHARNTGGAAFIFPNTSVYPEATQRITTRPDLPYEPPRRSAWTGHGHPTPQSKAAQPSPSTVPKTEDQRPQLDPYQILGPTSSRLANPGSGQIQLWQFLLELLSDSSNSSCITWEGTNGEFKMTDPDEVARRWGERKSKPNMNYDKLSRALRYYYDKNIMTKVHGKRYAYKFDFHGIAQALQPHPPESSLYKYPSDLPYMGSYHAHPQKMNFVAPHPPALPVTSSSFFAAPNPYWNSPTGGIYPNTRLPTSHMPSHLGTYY
# How it was run: as §1
# EHF = biological target: T5, EHF (Homo sapiens, UniProt Q9NZC4 1-300)
# T5 sequence: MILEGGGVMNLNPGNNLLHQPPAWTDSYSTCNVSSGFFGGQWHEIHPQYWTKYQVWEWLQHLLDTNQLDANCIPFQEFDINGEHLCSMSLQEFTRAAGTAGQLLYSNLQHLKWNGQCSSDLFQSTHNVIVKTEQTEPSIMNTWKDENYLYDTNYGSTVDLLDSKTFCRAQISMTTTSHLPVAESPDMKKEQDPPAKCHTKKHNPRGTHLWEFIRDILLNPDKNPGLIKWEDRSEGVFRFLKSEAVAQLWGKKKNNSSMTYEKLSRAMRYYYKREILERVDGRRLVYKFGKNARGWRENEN
# How it was run: as §1
# ELK3 = biological target: T6, ELK3 (Homo sapiens, UniProt P41970 1-407)
# T6 sequence: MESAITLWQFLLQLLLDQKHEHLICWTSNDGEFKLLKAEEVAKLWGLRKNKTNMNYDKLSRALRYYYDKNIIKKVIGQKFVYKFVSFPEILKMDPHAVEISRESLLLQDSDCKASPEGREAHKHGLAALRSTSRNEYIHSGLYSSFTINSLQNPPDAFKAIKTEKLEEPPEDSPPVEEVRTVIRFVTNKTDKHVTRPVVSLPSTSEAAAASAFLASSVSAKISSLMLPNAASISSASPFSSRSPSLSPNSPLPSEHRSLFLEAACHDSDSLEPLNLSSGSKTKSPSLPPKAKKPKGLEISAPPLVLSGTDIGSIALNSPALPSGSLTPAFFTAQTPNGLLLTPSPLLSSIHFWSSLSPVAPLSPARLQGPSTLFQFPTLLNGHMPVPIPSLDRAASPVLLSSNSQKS
# How it was run: as §1
# SPIC = biological target: T7, SPIC (Homo sapiens, UniProt Q8N5J4 1-248)
# T7 sequence: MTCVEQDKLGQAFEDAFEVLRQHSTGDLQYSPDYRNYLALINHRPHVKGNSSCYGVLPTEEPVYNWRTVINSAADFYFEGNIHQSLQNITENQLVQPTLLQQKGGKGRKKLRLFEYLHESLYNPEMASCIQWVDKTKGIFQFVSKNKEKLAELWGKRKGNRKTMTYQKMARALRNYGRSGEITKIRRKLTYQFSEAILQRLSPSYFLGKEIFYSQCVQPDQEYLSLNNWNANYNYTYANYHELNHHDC
# How it was run: as §1
# ERF = biological target: T8, ERF (Homo sapiens, UniProt P50548 1-548)
# T8 sequence: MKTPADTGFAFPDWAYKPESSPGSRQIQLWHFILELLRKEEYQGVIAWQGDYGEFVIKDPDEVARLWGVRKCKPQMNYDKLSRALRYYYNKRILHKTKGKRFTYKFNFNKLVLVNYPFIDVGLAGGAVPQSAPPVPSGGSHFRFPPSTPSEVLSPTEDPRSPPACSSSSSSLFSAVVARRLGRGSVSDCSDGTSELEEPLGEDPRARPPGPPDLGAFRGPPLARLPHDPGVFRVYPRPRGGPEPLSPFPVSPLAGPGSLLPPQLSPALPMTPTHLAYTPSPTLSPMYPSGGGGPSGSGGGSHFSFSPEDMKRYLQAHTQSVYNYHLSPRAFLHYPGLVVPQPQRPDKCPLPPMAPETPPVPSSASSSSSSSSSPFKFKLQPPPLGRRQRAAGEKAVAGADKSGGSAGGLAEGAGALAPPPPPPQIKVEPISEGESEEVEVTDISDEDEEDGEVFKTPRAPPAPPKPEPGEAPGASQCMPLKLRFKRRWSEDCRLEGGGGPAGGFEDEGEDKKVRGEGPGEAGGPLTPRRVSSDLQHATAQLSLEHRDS
# How it was run: as §1
sequence,measurement,setting,value
GCCCGG,binding signal,ELK1,"1.03 fold enrichment (6-mer frequency, TF over GST control)"
same,binding signal,ETV7,"1.01 fold enrichment (6-mer frequency, TF over GST control)"
same,binding signal,ETV3,"1.07 fold enrichment (6-mer frequency, TF over GST control)"
AGTTAC,binding signal,ERG,"1 fold enrichment (6-mer frequency, TF over GST control)"
same,binding signal,EHF,"1.02 fold enrichment (6-mer frequency, TF over GST control)"
same,binding signal,ELK3,"1.03 fold enrichment (6-mer frequency, TF over GST control)"
same,binding signal,SPIC,"1.1 fold enrichment (6-mer frequency, TF over GST control)"
same,binding signal,ERF,"1.01 fold enrichment (6-mer frequency, TF over GST control)"
